Compounds without any hit were thinned out: in the full panel of roughly 79,000, 15% have a hit. Rule as the data show it: active = growth inhibition above about 70%; inactive = the rest.
Columns and labels:
[1] = NCI Yeast Anticancer Drug Screen. Data for the wt1 strain (AID 149);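 also: 0% = growth of vehicle-treated wt1 cultures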; conditions: S. cerevisiae wt1 strain (SPY 50644) growth inhibition, stronger effect = higher value
Summary of the method: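 Measured: growth of wt1 yeast under compound versus vehicle treatment, reported as inhibition.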

[2] = NCI Yeast Anticancer Drug Screen. Data for the rad50EPP+ strain (AID 151);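 also: 0% = growth of vehicle-treated control cultures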; conditions: S. cerevisiae rad50 mutant strain, stronger effect = higher value
Summary of the method: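 Compounds were applied to the rad50EPP+ yeast strain, which bears a defined DNA repair alteration, and growth inhibition was determined relative to vehicle-treated cultures.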

[3] = NCI Yeast Anticancer Drug Screen. Data for the mgt1 strain (AID 153); conditions: S. cerevisiae mgt1 mutant growth inhibition, stronger effect = higher value
Summary of the method: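 Strain: mgt1 yeast, one of a set carrying defined DNA damage repair or cell cycle control alterations. Compound-treated growth compared with vehicle.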

[4] = NCI Yeast Anticancer Drug Screen. Data for the rad50 strain (AID 155);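 also: 0% = growth of vehicle-only cultures of the same strain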; conditions: S. cerevisiae rad50 strain growth inhibition, stronger effect = higher value
Summary of the method: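 Growth of the mutant yeast was measured after compound exposure and referenced to vehicle-treated cultures.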

[5] = NCI Yeast Anticancer Drug Screen. Data for the mec2-1 strain (AID 157); conditions: S. cerevisiae mec2-1 strain, stronger effect = higher value
Summary of the method: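 Strain: mec2-1 (DNA repair/cell cycle alteration). Compound exposure, then growth measured; inhibition expressed relative to vehicle.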

[6] = NCI Yeast Anticancer Drug Screen. Data for the rad14 strain (AID 159);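 also: 0% = growth of vehicle-treated control cultures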; conditions: S. cerevisiae rad14 strain growth inhibition, stronger effect = higher value
Summary of the method: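 Here, inhibition of yeast growth was measured after compound exposure, using a strain with a genetic defect in DNA damage repair and vehicle-treated cultures as the reference.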

[7] = NCI Yeast Anticancer Drug Screen. Data for the CLN2oe strain (AID 163);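 also: 0% = growth of vehicle-only control cultures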; conditions: S. cerevisiae CLN2oe strain, stronger effect = higher value
Summary of the method: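 Growth of a genetically modified yeast strain is measured after compound exposure and compared with cultures given vehicle alone.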

[8] = NCI Yeast Anticancer Drug Screen. Data for the cln2 rad14 strain (AID 165);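 also: 0% = growth equal to vehicle treated cultures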; conditions: S. cerevisiae cln2 rad14 strain, stronger effect = higher value
Summary of the method: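 Compounds are applied to the cln2 rad14 yeast strain, and growth is then compared with that of vehicle-treated cultures to give inhibition.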

[9] = NCI Yeast Anticancer Drug Screen. Data for the bub3 strain (AID 167); conditions: S. cerevisiae bub3 mutant strain, stronger effect = higher value
Summary of the method: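 Whole-cell yeast assay. The mutant strain was incubated with compounds, and growth inhibition was determined by comparison with vehicle-treated cells.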

[10] = NCI Yeast Anticancer Drug Screen. Data for the wt2 strain (AID 169);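 also: 0% = growth of vehicle-treated yeast cultures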; conditions: S. cerevisiae wt2 strain growth inhibition, stronger effect = higher value
Summary of the method: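 This strain belongs to a panel of yeast strains with defined genetic alterations in DNA damage repair or cell cycle control. Compounds are applied, and growth inhibition is measured against vehicle-treated cultures.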

[11] = NCI Yeast Anticancer Drug Screen. Data for the sgs1 strain (AID 173);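 also: 0% = growth of vehicle-only control cultures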; conditions: S. cerevisiae sgs1 mutant, stronger effect = higher value
Summary of the method: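 Growth of a yeast strain bearing a defined genetic alteration is measured after compound treatment. Inhibition is expressed relative to vehicle-only controls.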

[12] = NCI Yeast Anticancer Drug Screen. Data for the mlh1 rad18 strain (AID 175); conditions: S. cerevisiae mlh1 rad18 strain growth inhibition, stronger effect = higher value
Summary of the method: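 Read-out is yeast growth inhibition, calculated against vehicle-only controls. The compound was applied to a strain engineered with DNA damage repair alterations.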

[13] = NCI Yeast Anticancer Drug Screen. Data for the rad18 strain (AID 177); conditions: S. cerevisiae rad18 mutant growth inhibition, stronger effect = higher value
Summary of the method: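 Growth of the mutant yeast strain after compound exposure, normalised to vehicle-only cultures.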

[14] = at 5.0 µM (retest, dose inferred, filed as 0.5)
[15] = at 50.0 µM (retest, dose inferred, filed as 5.0)

Measured: growth inhibition

O=c1[nH]c(=O)n(CCCO)cc1F
inactive: [1]; at 1.2 µM -32% | [1]; at 3.7 µM 0% | [1]; at 11.0 µM -9% | [1]; at 33.0 µM 4% | [1]; at 100.0 µM -4% | [2]; at 1.2 µM -14% | [2]; at 3.7 µM -7% | [2]; at 11.0 µM -9% | [2]; at 33.0 µM -10% | [2]; at 100.0 µM -2% | [3]; at 1.2 µM -13% | [3]; at 3.7 µM -31% | [3]; at 11.0 µM -24% | [3]; at 33.0 µM -33% | [3]; at 100.0 µM -18% | [4]; at 1.2 µM -21% | [4]; at 3.7 µM -11% | [4]; [14] 42% | [4]; at 11.0 µM -10% | [4]; at 33.0 µM -12% | [4]; [15] 44% | [4]; at 50.0 µM 34.4% | [4]; at 100.0 µM -13% | [5]; at 1.2 µM -36% | [5]; at 3.7 µM -27% | [5]; [14] 24% | [5]; at 11.0 µM -41% | [5]; at 33.0 µM -33% | [5]; [15] 20% | [5]; at 50.0 µM -38.6% | [5]; at 100.0 µM -23% | [6]; at 1.2 µM -29% | [6]; at 3.7 µM -19% | [6]; at 11.0 µM -20% | [6]; at 33.0 µM -26% | [6]; at 100.0 µM -30% | [7]; at 1.2 µM 3% | [7]; at 3.7 µM 8% | [7]; at 11.0 µM 9% | [7]; at 33.0 µM 3% | [7]; at 100.0 µM 7% | [8]; [14] 13% | [8]; [15] 26% | [8]; at 50.0 µM -8.55% | [9]; at 1.2 µM -14% | [9]; at 3.7 µM -22% | [9]; [14] 20% | [9]; at 11.0 µM -22% | [9]; at 33.0 µM -37% | [9]; [15] 15% | [9]; at 50.0 µM -26.6% | [9]; at 100.0 µM -21% | [10]; at 1.2 µM 3% | [10]; at 3.7 µM -6% | [10]; at 11.0 µM -14% | [10]; at 33.0 µM -22% | [10]; at 100.0 µM -18% | [11]; at 1.2 µM -27% | [11]; at 3.7 µM -16% | [11]; at 11.0 µM -24% | [11]; at 33.0 µM -3% | [11]; at 100.0 µM -11% | [12]; [14] 47% | [12]; [15] 45% | [12]; at 50.0 µM -41.3% | [13]; at 1.2 µM -18% | [13]; at 3.7 µM -6% | [13]; at 11.0 µM -4% | [13]; at 33.0 µM 13% | [13]; at 100.0 µM 42%

— PubChem BioAssay (NCI)
